Hits are enriched below; roughly 1.5% of the tested compounds scored in any of these assays.
sPLA2-III inh: Inhibits HGIII-sPLA2 liposome hydrolysis, primary screen | QFRET BODIPY PC-A2 liposome hydrolysis, fluorescence | 0.56% of 370,000 active | inhibition, % at 12.2 µM | AID 743126;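 active = inhibition above mean plus 3 SD of compounds lying within the high and low control bounds, cut at about 19% in these data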
Rin1 Abl inh: human Rin1-Abl interaction inhibition. P00519+Q13671. TR-FRET Rin1/Abl binding, biochemical. inhibition, % at 7.35 µM. 0.4% of 360,000 active. AID 588664; in the data active = inhibition above about 5%, passing the limit was not always enough
Target sequence (P00519 whole entry, looked up): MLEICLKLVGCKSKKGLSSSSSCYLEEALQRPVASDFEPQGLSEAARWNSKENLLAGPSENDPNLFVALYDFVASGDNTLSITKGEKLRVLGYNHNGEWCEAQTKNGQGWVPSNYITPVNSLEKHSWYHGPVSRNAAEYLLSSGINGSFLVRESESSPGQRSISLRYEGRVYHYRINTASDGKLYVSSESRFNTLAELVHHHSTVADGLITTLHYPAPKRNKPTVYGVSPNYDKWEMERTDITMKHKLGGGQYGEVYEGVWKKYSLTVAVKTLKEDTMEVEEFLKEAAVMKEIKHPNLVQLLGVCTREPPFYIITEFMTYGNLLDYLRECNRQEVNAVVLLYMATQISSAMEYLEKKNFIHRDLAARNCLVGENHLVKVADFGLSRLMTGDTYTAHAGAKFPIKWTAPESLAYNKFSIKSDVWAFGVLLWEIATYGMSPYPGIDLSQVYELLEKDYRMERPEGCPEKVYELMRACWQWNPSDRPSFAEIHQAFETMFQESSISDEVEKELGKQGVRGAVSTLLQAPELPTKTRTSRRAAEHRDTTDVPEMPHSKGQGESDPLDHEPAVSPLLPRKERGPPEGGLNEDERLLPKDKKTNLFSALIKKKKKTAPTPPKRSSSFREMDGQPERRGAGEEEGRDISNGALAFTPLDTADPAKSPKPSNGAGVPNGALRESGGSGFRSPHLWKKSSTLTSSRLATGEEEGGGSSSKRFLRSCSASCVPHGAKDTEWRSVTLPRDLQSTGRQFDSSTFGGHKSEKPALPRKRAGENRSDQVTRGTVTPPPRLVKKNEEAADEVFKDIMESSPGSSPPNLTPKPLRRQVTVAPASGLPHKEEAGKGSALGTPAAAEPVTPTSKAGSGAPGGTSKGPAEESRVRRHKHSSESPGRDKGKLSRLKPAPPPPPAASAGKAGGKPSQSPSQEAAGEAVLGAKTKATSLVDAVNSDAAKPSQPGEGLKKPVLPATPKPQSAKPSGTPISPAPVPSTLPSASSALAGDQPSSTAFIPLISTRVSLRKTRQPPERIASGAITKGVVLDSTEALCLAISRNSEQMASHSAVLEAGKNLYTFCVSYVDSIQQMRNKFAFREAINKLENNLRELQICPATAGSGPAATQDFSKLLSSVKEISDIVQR
Target sequence (Q13671 whole entry, looked up): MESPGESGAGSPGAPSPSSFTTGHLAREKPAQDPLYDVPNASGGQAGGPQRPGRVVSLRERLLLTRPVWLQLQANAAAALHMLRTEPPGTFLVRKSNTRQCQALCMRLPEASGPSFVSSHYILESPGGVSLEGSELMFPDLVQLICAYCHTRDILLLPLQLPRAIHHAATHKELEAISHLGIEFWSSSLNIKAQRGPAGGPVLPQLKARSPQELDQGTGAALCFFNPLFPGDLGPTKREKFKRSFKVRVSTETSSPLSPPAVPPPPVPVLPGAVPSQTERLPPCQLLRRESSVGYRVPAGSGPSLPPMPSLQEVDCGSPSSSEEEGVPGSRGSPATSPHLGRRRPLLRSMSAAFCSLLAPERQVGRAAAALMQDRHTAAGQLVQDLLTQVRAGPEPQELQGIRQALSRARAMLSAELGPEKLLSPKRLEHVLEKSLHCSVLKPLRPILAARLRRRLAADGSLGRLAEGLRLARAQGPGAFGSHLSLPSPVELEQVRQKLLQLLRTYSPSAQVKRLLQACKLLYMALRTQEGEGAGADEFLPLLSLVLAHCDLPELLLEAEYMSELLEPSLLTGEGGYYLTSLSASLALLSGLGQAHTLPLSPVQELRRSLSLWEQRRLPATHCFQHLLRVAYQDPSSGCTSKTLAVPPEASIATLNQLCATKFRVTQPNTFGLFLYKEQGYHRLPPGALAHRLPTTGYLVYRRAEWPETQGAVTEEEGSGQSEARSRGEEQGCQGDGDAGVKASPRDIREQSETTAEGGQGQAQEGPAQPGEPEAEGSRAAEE
ARNT TACC3 PPI: disrupts binding between human ARNT and TACC3 | Q9Y6A5 | AlphaScreen His-ARNT PAS-B/GST-TACC3 binding, luminescence; TACC3 fragment carries E629A point mutation | inhibition, % at 9.99 µM | 0.66% of 390,000 active | AID 623870;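 active = mean inhibition of replicates at least 50% and at least half of replicates each reaching 50%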
AI-2 QS modul: modulators of Vibrio harveyi AI-2 quorum sensing system; Vibrio harveyi JMH597 AI-2 luminescence/OD600 ratio, 9 h; hits give low values; strain lacks LuxN and CqsS sensors; 0 = neutral-control median; activity change, % at 7.5 µM; 0.4% of 300,000 active; in the data active = activity change below about -75%, passing the limit was not always enough;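 note: luminescence divided by OD600 gain over 9 h not by final OD600 alone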
Rin1 Abl conf: confirmation of inhibitors of human Rin1-Abl interaction. shares compounds with Rin1 Abl inh. TR-FRET Rin1-Abl binding, purified proteins. inhibition, % at 7.35 µM. 49% of 1,300 active. AID 602124
GFP quencher: counter-screen for Rin1-Abl inhibitors: GFP fluorescence quenchers | shares compounds with Rin1 Abl inh | inhibitors/quenchers counterscreen | inhibition, % at 6.75 µM | 8.5% of 1,300 active;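 note: ABL1-eGFP fusion protein alone without its partner RIN1-SBP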
GFP quench dose: quenches GFP in dose response, Rin1-Abl counter-screen; shares compounds with Rin1 Abl inh; GFP fluorescence interference/quenching counterscreen; IC50, µM; 230 tested, under 10 active; call rule not given here;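 note: ABL1-eGFP fusion protein alone without its RIN1 binding partner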
Each line names hits and unclear results; the compound was inactive in the other large screens (follow-up assays come after a bar, where shown). Cut-off read from the data, not from the text of the source, unless noted: active = inhibition above about 6.5%; inactive = the rest.

COc1ccc(NC(=O)N[C@H]2C=C[C@H](CC(=O)NCc3ccccn3)O[C@@H]2CO)cc1	none (no result: sPLA2-III inh, Rin1 Abl inh, AI-2 QS modul)
Cc1noc(C)c1S(=O)(=O)Nc1ccc2c(c1)C(=O)N([C@H](C)CO)C[C@@H](C)[C@H](CN(C)Cc1ccc3c(c1)OCO3)OCCCC[C@H](C)O2	none (no result: sPLA2-III inh, Rin1 Abl inh, AI-2 QS modul)
Cc1ccc(-c2cnc3ccccc3n2)cc1C	none
COc1ccc(Cl)cc1NC(=O)/C=C\C(=O)O	Rin1 Abl inh 5.4 | Rin1 Abl conf inactive | GFP quencher inactive
CCCCSCc1[nH]c(=O)[nH]c1C(=O)CCCCC(=O)OCC	Rin1 Abl inh 48 | Rin1 Abl conf 46 | GFP quencher inactive | GFP quench dose inactive
O=C(NN1C(=O)/C(=C/c2ccc(O)c(O)c2)SC1=S)c1ccccc1	Rin1 Abl inh 7.5 | Rin1 Abl conf 6.6 | GFP quencher 12.0
COc1ccc(S(=O)(=O)N(C)C[C@@H]2OCCCC[C@H](C)Oc3ccc(N(C)C)cc3C(=O)N([C@@H](C)CO)C[C@@H]2C)cc1	none (no result: sPLA2-III inh, Rin1 Abl inh, AI-2 QS modul)
COc1cc(C=c2c3ccccc3n3c2cc(-c2ccccc2)[n+]3C)cc(OC)c1OC	Rin1 Abl inh 14.3 (no result: AI-2 QS modul) | Rin1 Abl conf inactive | GFP quencher inactive
CCOC(=O)Cn1cnc(C)c1	none (no result: AI-2 QS modul)
CN(C)C(=O)C[C@H]1CC[C@H]2[C@@H](COc3ccc(NC(=O)c4ccc(F)c(F)c4)cc3C(=O)N2C)O1	none (no result: sPLA2-III inh, Rin1 Abl inh, AI-2 QS modul)
O=C(NCCO)c1ccc2nc(-c3ccco3)c(-c3ccco3)nc2c1	Rin1 Abl inh 10.0 | Rin1 Abl conf inactive | GFP quencher 14
Cc1cccc(N2N=C(C(=O)O)CCC2=O)c1	none
Cc1cccc(NC(c2ccc(O)cc2)c2ccc3ccc(C)nc3c2O)n1 (stereo not drawn)	none
COc1ccc(Br)cc1C(=O)Nc1ccccc1N1CCCC1	Rin1 Abl inh 6.6 | Rin1 Abl conf inactive | GFP quencher inactive
Nc1nccnc1C(=O)OCC(=O)NNC(=O)c1ccccc1	Rin1 Abl inh 8.2 | Rin1 Abl conf inactive | GFP quencher inactive
CC(C)NC(=O)N[C@H]1CC[C@@H](CC(=O)NCCN2CCCC2)O[C@@H]1CO	none (no result: sPLA2-III inh, Rin1 Abl inh, AI-2 QS modul)
Cc1c(Cl)cccc1N=C(N)N=C(N)N	Rin1 Abl inh 9.1 (no result: ARNT TACC3 PPI) | Rin1 Abl conf inactive | GFP quencher inactive
Oc1ccc(/C=N/N=C(c2ccccc2)c2ccccc2)c(O)c1O	Rin1 Abl inh 21 (no result: AI-2 QS modul) | Rin1 Abl conf 41 | GFP quencher 16
COc1ccc(C(C#N)CC(=O)c2ccc3c(c2)OCO3)cc1OC (stereo not drawn)	none (no result: ARNT TACC3 PPI, AI-2 QS modul)
CCCC#Cc1ccc([C@H]2[C@@H](C#N)N(C(=O)CN3CCOCC3)[C@@H]2CO)cc1	none (no result: sPLA2-III inh, Rin1 Abl inh, AI-2 QS modul)
C[C@H]1CN([C@@H](C)CO)C(=O)c2cccc(N(C)C)c2O[C@@H]1CN(C)S(=O)(=O)c1cn(C)cn1	none (no result: sPLA2-III inh, Rin1 Abl inh, AI-2 QS modul)
O=C(NCCc1ccccc1)c1ccc2nc(-c3ccco3)c(-c3ccco3)nc2c1	none (no result: sPLA2-III inh)
Cc1cnc(NC(=O)C(C)N2CCN(C)CC2)s1 (stereo not drawn)	Rin1 Abl inh 6.7 | Rin1 Abl conf inactive | GFP quencher inactive
CCOc1ccc(CN(C)C(=O)CCNC(=O)c2ccco2)cc1	Rin1 Abl inh 8.6 (no result: AI-2 QS modul) | Rin1 Abl conf inactive | GFP quencher inactive
COc1ccc(NC(=O)Nc2cc(C)ccc2OC)cc1	Rin1 Abl inh 5.9 | Rin1 Abl conf inactive | GFP quencher inactive
CC1=NN(c2ccc(Cl)c(C(=O)O)c2)C(=O)C1	Rin1 Abl inh 7.2 | Rin1 Abl conf inactive | GFP quencher inactive
CN(CC(=O)Nc1ccc(Cl)c(Cl)c1)C(=O)/C=C/c1ccc(F)cc1	Rin1 Abl inh 9.5 | Rin1 Abl conf inactive | GFP quencher inactive
COc1ccccc1C#Cc1cnc2c(c1)C(=O)N([C@H](C)CO)C[C@@H](C)[C@H](CN(C)C(=O)CC1CC1)O2	none (no result: sPLA2-III inh, Rin1 Abl inh, AI-2 QS modul)
C[C@@H]1CN([C@@H](C)CO)S(=O)(=O)c2ccc(C#CC3(O)CCCC3)cc2O[C@@H]1CN(C)C(=O)c1ccncc1	none (no result: sPLA2-III inh, Rin1 Abl inh, AI-2 QS modul)
CC(C)C(=O)Nc1ccc2c(c1)C(=O)N(C)[C@@H]1CC[C@H](CC(=O)N[C@H](C)c3ccccc3)O[C@H]1CO2	none (no result: sPLA2-III inh, Rin1 Abl inh, AI-2 QS modul)
C[C@@H]1CN([C@H](C)CO)C(=O)c2cc(NS(=O)(=O)c3cccs3)ccc2O[C@H]1CN(C)S(=O)(=O)c1cn(C)cn1	none (no result: sPLA2-III inh, Rin1 Abl inh, AI-2 QS modul)
COc1ccc(NS(=O)(=O)c2cc(N)ccc2N2CCOCC2)cc1	Rin1 Abl inh 8.3 | Rin1 Abl conf inactive | GFP quencher inactive
CN(C)C(=O)C[C@H]1C[C@H]2c3cc(NC(=O)c4ccc5c(c4)OCO5)ccc3O[C@H]2[C@@H](CO)O1	none (no result: sPLA2-III inh, Rin1 Abl inh, AI-2 QS modul)
CC12CN3CC(C)(CN(C1)C3c1ccccc1F)C2 (stereo not drawn)	Rin1 Abl inh 6.1 | Rin1 Abl conf inactive | GFP quencher inactive
O=C(C1=COCCO1)N(Cc1nnc(-c2ccccc2Cl)o1)C1CC1	Rin1 Abl inh 8.2 (no result: AI-2 QS modul) | Rin1 Abl conf inactive | GFP quencher inactive
Cn1c(=O)oc2cc(S(=O)(=O)N3CCOCC3)ccc21	none
CNC[C@@H]1Oc2ccc(NC(=O)Nc3ccc4c(c3)OCO4)cc2C(=O)N([C@@H](C)CO)C[C@H]1C	none (no result: sPLA2-III inh, Rin1 Abl inh, AI-2 QS modul)
C#CCOCCOCCOCCNc1nc(N2CCN(C(=O)CCCCCCCCCCNC(=O)Cn3cc(CCCCCN)nn3)CC2)nc(N2CCN(C(=O)CCCCCCCCCCNC(=O)[C@@H](CCC(=O)O)n3cc(CCCCCN)nn3)CC2)n1	none (no result: sPLA2-III inh, AI-2 QS modul)
CCOC(=O)CCCCC(=O)c1[nH]c(=O)[nH]c1Cn1ccnc1	Rin1 Abl inh 28 | Rin1 Abl conf 30 | GFP quencher inactive | GFP quench dose inactive
O=C(Cn1[nH]c(=O)c2ccccc2c1=O)Nc1ccc(-c2nnc3n2CCCCC3)cc1	Rin1 Abl inh 11.8 | Rin1 Abl conf 10.4 | GFP quencher inactive
CC(/C=N/n1c(-c2ccco2)n[nH]c1=S)=C\c1ccccc1	Rin1 Abl inh 7.4 | Rin1 Abl conf inactive | GFP quencher inactive
COc1ccc(CN(C)C(=O)c2ccccc2OCc2c(C)noc2C)c(OC)c1	none (no result: AI-2 QS modul)
O=c1cc(CO)oc(C(Nc2ccccn2)c2ccccc2Cl)c1O (stereo not drawn)	none
O=C(O)CC(CCc1ccccc1)OC1OC(CO)C(O)C(O)C1O (stereo not drawn)	Rin1 Abl inh 30 (no result: AI-2 QS modul) | Rin1 Abl conf 26 | GFP quencher inactive | GFP quench dose inactive
Cc1ccccc1CC(=O)Nc1ccc2c(C)cc(=O)oc2c1	none
